These results are taken from PubChem BioAssay.

Experiment [1] can be described thus: hESC survival regulators, cell-based (AID 493140).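 Further: cells exposed to compounds for four days before counting.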 The settings on record: human embryonic stem cell survival screen; stronger effect = higher value.
The nature of experiment [2]: liver-stage malaria parasite growth inhibition, primary screen, cell-based, HepG2, luciferase luminescence, HepG2 viability (AID 624349; in the data active means parasite load remaining mostly below about 12%, no sharp cut-off; inactive means mostly above about 10%;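 further: 100% = mean of DMSO negative control wells on the same plate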). The settings on record: P. berghei liver stage in HepG2, luciferase luminescence, concentration not given here; parasite load remaining: stronger effect = lower value; viability: measured here: HepG2 viability without parasites.
Experiment [3] in a line: sensitizers of A549 cells to miR-34 induction, primary screen, imaging, A549 dox-inducible miR-34, nuclei and caspase counts (AID 1347080;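 active means compounds whose cell count with miR-34 switched on is under 0.7 times the count with it off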). The note with it: A549 miR-34 inducible, Hoechst nuclei count, 48 h.
The nature of experiment [4]: survival rescue of mitochondrial mutant cells in low glucose, primary screen, MELAS cybrids, Rieske KO mouse fibroblasts, CellTiter-Glo (AID 1508586;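 active means mean z-score across replicates of 1.96 or higher in either the MELAS or the Rieske mutant cell line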;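 further: z relative to plate mean and SD of compound and empty wells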). For orientation: ATP-based viability assays read luminescence as a measure of living cells.
Experiment [5] can be described thus: kinase inhibitors against Plasmodium liver-stage infection, cell-based, known kinase inhibitor set, luminescence, hepatoma host viability (AID 624392).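 Further: infected cells incubated roughly two days before readout.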 The note with it: Plasmodium liver stage in hepatoma cells, luciferase luminescence, concentration not given here; liver cell % of control: measured here: host liver cell viability; parasite % of control: stronger effect = lower value.

The nature of experiment [6]: suppressors of polyQ aggregation in yeast, 75Q-TubU reporter (AID 1593). The settings on record: Yeast 75Q polyglutamine aggregation reporter.
Experiment [7] in a line: enhancers of SMN2 over SMN1 splicing, cell-based, SMN2/SMN1 luciferase reporters (AID 1598). The note with it: SMN2 vs SMN1 luciferase splicing reporter cells, at 10 µM; SMN1 luciferase ratio: measured here: SMN1 luciferase reporter average; SMN2 luciferase ratio: measured here: SMN2 luciferase reporter average, stronger effect = higher value; SMN2/SMN1 luciferase ratio: stronger effect = higher value.

Experiment [8] can be described thus: rescue of polyQ-huntingtin neuronal dysfunction in worms, whole organism, C. elegans mechanosensory neurons, N-terminal huntingtin (AID 1599). The settings on record: touch response, stronger effect = higher value.
Experiment [9] can be described thus: inhibitors of mitochondrial cytochrome c release, biochemical, purified mitochondria (AID 1603).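 Further: mouse liver mitochondria challenged with calcium chloride; signal normalized to the plate average as 100%.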 The note with it: stronger effect = lower value.
The nature of experiment [10]: inhibitors of polyQ protein aggregation (AID 1604). The settings on record: polyglutamine-induced protein aggregation inhibition assay; stronger effect = higher value; tested at 2.5 µM.
Experiment [11] can be described thus: enhancers of glutamate uptake in motor neurons, MN-1 cell line (AID 1612).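 Further: tested at 1 µM final; 0% = mean of DMSO vehicle wells on each plate; positive means more glutamate uptake than control and negative means less.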 The note with it: MN-1 motor neuron cells, stronger effect = higher value.
Experiment [12] in a line: suppressors of polyglutamine aggregation in yeast, 75Q-TubH (AID 1616). The settings on record: S. cerevisiae 75Q-TubH polyglutamine aggregation suppression; stronger effect = higher value.
[13] abbreviates: stronger effect = lower value, cell number ratio, induced over uninduced.
Setting [14] is: measured here: relative caspase fold change +Dox/-Dox.
The mark [15] stands for this setting: measured here: total cells with miR-34 induction, stronger effect = lower value.
The mark [16] stands for this setting: measured here: total cells without miR-34 induction.
The mark [17] stands for this setting: MELAS cybrid survival, CellTiter-Glo 48 h, stronger effect = higher value.
Where [18] appears, read: Rieske KO mouse fibroblast survival, CellTiter-Glo 72 h.

Values joined by “and” are separate entries in the source; they are usually repeats but may differ in a detail not shown here. Identical values can stand only once. Results filed as inconclusive are left out. For some of these results: Entries with a potency or affinity are not part of this list. Active and inactive are the calls of the source. Unless noted, how the calls were made is not given here.

With `C=CCOc1ccccc1OCC(O)CNC(C)C` (stereo not drawn), the survival in [1] was 7.17 (inactive). Besides, in experiment [2], the parasite load remaining is 73.5% (inactive). Besides, in experiment [2], the viability was 76.9%. Also, the fold change in experiment [3] (setting [13]) was 0.94 (inactive); in experiment [3] (setting [14]) it was 0.727. The cell count in experiment [3] (setting [15]) stood at 9530; in experiment [3] (setting [16]), 10100. The z-score in experiment [4] (setting [17]) is 0.73 (inactive); in [4] (setting [18]), 0.111.
With `CN[C@H](CC(C)C)C(=O)N[C@H]1C(=O)N[C@@H](CC(N)=O)C(=O)N[C@H]2C(=O)N[C@H]3C(=O)N[C@H](C(=O)N[C@H](C(=O)O)c4cc(O)cc(O)c4-c4cc3ccc4O)[C@H](O)c3ccc(c(Cl)c3)Oc3cc2cc(c3O[C@@H]2OC(CO)[C@@H](O)[C@H](O)[C@H]2O[C@H]2C[C@](C)(N)[C@H](O)[C@H](C)O2)Oc2ccc(cc2Cl)[C@H]1O` (stereo partly drawn), in experiment [2], the parasite load remaining is 59.3% (inactive). Moreover, in experiment [2], the viability is 113%. Besides, the fold change in experiment [3] (setting [13]) was 0.843 (inactive); in experiment [3] (setting [14]), 1.57. For the same compound, the cell count in experiment [3] (setting [15]) was determined as 8980; in experiment [3] (setting [16]), 10700. In addition, the z-score in [4] (setting [17]) is -0.371 (inactive); in experiment [4] (setting [18]), -0.181.
As to `CCCC1C(=O)N2C(N(C)C)=Nc3ccc(C)cc3N2C1=O` (stereo not drawn), the survival in experiment [1] was 9.17 (inactive). Besides, the parasite load remaining in experiment [2] is 172% (inactive). Besides, the viability in experiment [2] turned out to be 71.8%. Besides, the fold change in experiment [3] (setting [13]) is 0.881 (inactive); in experiment [3] (setting [14]), 0.721. Moreover, the cell count in [3] (setting [15]) was 8830; in [3] (setting [16]), 10000. In addition, the figures for the z-score in experiment [4] (setting [17]) and in experiment [4] (setting [18]) were 0.00688 (inactive) and -0.91, respectively.
On to `CCCC(=O)Nc1ncnc2c1ncn2[C@@H]1O[C@@H]2OP(=O)(O)OC[C@H]2[C@H]1OC(=O)CCC`, for which, in experiment [2], the parasite load remaining is 71.6% (inactive). Moreover, in experiment [2], the viability is 101%. In addition, the fold change in experiment [3] (setting [13]) is 0.912 (inactive); in experiment [3] (setting [14]), 1.18. Besides, the results for the cell count in experiment [3] (setting [15]) and in [3] (setting [16]) were 9650 and 10600, respectively. The figures for the z-score in experiment [4] (setting [17]) and in experiment [4] (setting [18]) were 0.66 (inactive) and 0.0496, respectively.
For `CO[C@@H]1[C@@H](O[C@@H]2O[C@H](C)[C@@H](O[C@H]3C[C@@](C)(OC(=O)CC(C)C)[C@@H](O)[C@H](C)O3)[C@H](N(C)C)[C@H]2O)[C@@H](CC=O)C[C@@H](C)[C@@H](O)/C=C/C=C/C[C@@H](C)OC(=O)C[C@H]1OC(C)=O`, the parasite load remaining in experiment [2] was 40.7% (inactive). In addition, the viability in experiment [2] is 45.1%. The fold change in experiment [3] (setting [13]) is 0.924 (inactive); in [3] (setting [14]), 0.331. Besides, the figures for the cell count in [3] (setting [15]) and in experiment [3] (setting [16]) were 7880 and 8530, respectively. Moreover, the figures for the z-score in [4] (setting [17]) and in experiment [4] (setting [18]) were -0.757 (inactive) and -0.227, respectively.
On to `COc1ccc(-c2ccc3c(N4CCOCC4)nc(N4CC(C)OC(C)C4)nc3n2)cc1CO` (stereo not drawn), for which, in experiment [5], the liver cell % of control is 228% and 225% and 144%. The parasite % of control in [5] was 168% (inactive) and 180% (inactive) and 510% (inactive). For the same compound, the fold change in experiment [3] (setting [13]) is 1.04 (inactive); in [3] (setting [14]), 0.95. The cell count in experiment [3] (setting [15]) is 2720; in experiment [3] (setting [16]) it was 2620. Further, the values for the z-score in experiment [4] (setting [17]) and in experiment [4] (setting [18]) were 3.15 (active) and -0.466, respectively.
`O[N+]1=CC=CCC1=S.On1ccccc1=S.[Zn]` showed a score in experiment [6] of 0.07. For the same compound, in experiment [7], the SMN1 luciferase ratio was found to be 0.04, the SMN2/SMN1 luciferase ratio was 1.77 (active) and the SMN2 luciferase ratio came to 0.08. The compound further came in with a rescue above control in [8] of 16. Further, the cytochrome c release ratio in [9] was 1.27. Further, the inhibition of aggregation in experiment [10] was found to be 0%. In [11], the glutamate uptake change is -74.2%. The same compound yielded an aggregation suppression score in experiment [12] of -0.0147. For the same compound, in [2], the parasite load remaining was -0.27% (inactive) and -0.08% (inactive); the viability was 2.62% and 0%. The fold change in experiment [3] (setting [13]) is 0.416 (active). For the same compound, in experiment [3] (setting [14]), the fold change came out at 2.93. Besides, the cell count in [3] (setting [15]) was 79. Moreover, the cell count in experiment [3] (setting [16]) is 190.
In the case of `CCn1c(-c2nonc2N)nc2c(C#CC(C)(C)O)ncc(OCC3CCCNC3)c21` (stereo not drawn), in [5], the liver cell % of control is 56.6% and 72.4% and 90.5%. For the same compound, the parasite % of control in experiment [5] is 1.73% (inactive) and 5.98% (inactive) and 27.8% (inactive). The fold change in [3] (setting [13]) was 0.949 (inactive); in experiment [3] (setting [14]), 0.738. Also, the cell count was determined as 6620 in [3] (setting [15]) and 6980 in experiment [3] (setting [16]). Moreover, the z-score in experiment [4] (setting [17]) was -0.704 (inactive); in [4] (setting [18]) it was 0.217.

By viability is commonly meant a read-out of living cells in per cent, often relative to untreated cells.
